The sample as a whole holds a higher share of hits than the screen did.
Methyltransferases = Primary Screen for Target Class Profiling of Small Molecule Inhibitors of Methyltransferases | purified enzyme, MTase-Glo SAH luminescence; active compounds read low | calls only at 40 µM | 25,000 tested, 3.9% active | AID 1745853, 2022; call rule not given here
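Each enzyme was reacted with SAM and its substrate, with compounds tested once at 40 uM; SAH formed was read by MTase-Glo luminescence.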
An asterisk follows results filed as active; i = inactive; + = active, no number; ! = repeats disagree. % is scaled to controls: 0 for no effect and ±100 for the full control effect.

SMILES	Methyltransferases
OCC1(CC2CC2)CCCN(Cc2ccc(C(F)(F)F)nc2)C1 (stereo not drawn)	i
O=C(CCc1nnc2n(CCc3ccccc3)c(=O)c3ccccc3n12)NCCCN1CCCCC1	+
CCc1ccc(CNC(=O)c2cc3n(n2)CC(C)(C(=O)NC2CCCCCC2)N(C)C3=O)cc1 (stereo not drawn)	i
C=C1C(=O)OC2C1CCC(=C)C1CC(OC(C)=O)C(=C)C12 (stereo not drawn)	+
C/C(=C\CCC(C)CCO)C(=O)OC1(C)CCC2C(C(=O)O)=COC(OC3OC(CO)C(O)C(O)C3O)C21 (stereo not drawn)	i
O=C(c1nnc(CN2CCN(c3ccccn3)CC2)n1-c1cccnc1)N1CCC[C@@H]1c1cccc(F)c1	i
COc1ccc(NC(=O)Cn2c(=O)oc3cc(S(=O)(=O)N4CCCC4)ccc32)cc1	i
CCc1ccccc1NC(=O)Cn1nc2n(CCC(C)C)c(=O)c3ccc(C(=O)NC(C)C)cc3n2c1=O	i
O=[N+]([O-])c1ccc(-[n+]2nc(-c3ccccc3)nn2-c2ccc(I)cc2)cc1	+
CC1=C2CC3C(CCC3(C)O)C(C)(O)CC2OC1=O (stereo not drawn)	+
CCCn1c(=O)c2ccc(C(=O)NC3CCCC3)cc2n2c(=O)n(CC(=O)Nc3cc(C)cc(C)c3)nc12	i
CCc1ccc(N2C(=O)c3cc4sc(CC)cc4n3CC2(C)C(=O)NC2CCCCC2)cc1 (stereo not drawn)	i
N#Cc1ccc(-c2cnc3[nH]cc(NC(=O)c4cccnc4)c3c2)cc1	+
NC[C@@](O)(c1ccc(Cl)cc1)c1ccc(-c2cn[nH]c2)cc1	+
CC(C)c1cc2n(n1)CC(C)(C(=O)NC1CCCCCC1)N(Cc1ccc(Cl)cc1)C2=O (stereo not drawn)	i
CCCCS(=N)(=O)CCC(N)C(=O)O (stereo not drawn)	i
C=C[C@H]1[C@H](O[C@@H]2O[C@H](CO)[C@@H](O)[C@H](O)[C@H]2O)OC=C(C(=O)OC)[C@H]1C/C=C(/C=O)[C@@H]1C(C(=O)OC)=CO[C@@H](O[C@@H]2O[C@H](CO)[C@@H](O)[C@H](O)[C@H]2O)[C@@H]1C=C	+
O=C(NCc1ccccn1)C1CCN(c2cc(C3CC(O)C3)ncn2)CC1 (stereo not drawn)	i
COC(=O)[C@H](NC(=O)[C@@H]1[C@@H](NC(=O)Nc2cccc(OC)c2)CCN1C(=O)c1cnccn1)C(C)C	i
O=C(CCc1nnc2n(CCc3ccccc3)c(=O)c3ccccc3n12)N1CCC(N2CCCCC2)CC1	+
COc1cc(/C=C/C(=O)NCCn2c(C(F)(F)F)cc3ccccc32)cc(OC)c1OC	i
CC(C)c1ccc(NC(=O)Cn2c(=O)oc3cc(S(=O)(=O)NCc4ccccc4)ccc32)cc1	+
O=C(CCCn1cncn1)NC1CC(c2cc(N3CCOCC3)ncn2)C1 (stereo not drawn)	i
CCN(CC)CCNC(=O)CCc1nnc2n(Cc3ccccc3)c(=O)c3ccccc3n12	i
CC(C)C(=O)N1CCC2(CC1)OC(=O)N(Cc1ccccc1)C2(C)c1cccnc1 (stereo not drawn)	i
SMILES	Methyltransferases
CC1CCC(NC(=O)C2(C)Cn3c(ccc3-c3ccccc3)C(=O)N2CCc2ccccc2)CC1 (stereo not drawn)	i
COc1cccc(CN2C(=O)c3ccc(-c4ccccc4)n3CC2(C)C(=O)NC2CCCCCC2)c1 (stereo not drawn)	i
O=C(c1ccccc1F)N1CCn2ncc(C(=O)N3CCOCC3)c2C1	i
C=CC(C)(CCC=C(C)C)O[C@@H]1O[C@H](CO)[C@@H](O)[C@H](O)[C@H]1O (stereo partly drawn)	i
CN(Cc1noc(C2CCCC2)n1)c1cc(C2CC(O)C2)ncn1 (stereo not drawn)	i
c1cnc2cc3c(cc2n1)C1CNCC3C1	i
Cc1[nH]c2ccccc2c1CCNCc1ccc(/C=C/C(=O)NO)cc1	+
O=C1NCCCCCCN(C(=O)c2ccco2)[C@H]2C[C@H](c3nc(-c4cnccn4)no3)C[C@@H]12	i
CC(C)OCCCNC(=O)C1c2c(n(C)c3ccccc23)SCC(=O)N1c1ccc(Cl)cc1 (stereo not drawn)	i
COC1CCN(CC2CCCCCN2C(=O)c2cc(F)ccc2F)CC1 (stereo not drawn)	i
O=C1c2ccccc2C(=O)c2cc(S(=O)(=O)N(CCO)CCO)ccc21	+
CC1(C)CC[C@]2(C(=O)O[C@@H]3O[C@H](CO)[C@@H](O)[C@H](O)[C@H]3O)CC[C@]3(C)C(=CCC4[C@@]5(C)C[C@@H](O)[C@H](O)C(CO)(CO)C5CC[C@]43C)C2[C@@H]1O (stereo partly drawn)	+
O=C(CCn1ccc2cc(S(=O)(=O)N3CCCC3)ccc21)NCc1ccccc1Br	i
CC(C)Cn1c(=O)c2ccccc2n2c(SCC(=O)Nc3ccc(F)cc3)nnc12	i
COc1ccc(NC(=O)c2nc3sccn3c2-c2cccc(OC)c2)cc1	i
Cc1[nH]nc(C(=O)N[C@@H]2COCC[C@@H]2OCc2ccccc2)c1Cl	i
CCCn1c(=O)c2ccccc2n2c(SCC(=O)Nc3ccccc3CC)nnc12	i
CNS(=O)(=O)CC1CCC(N(C)c2ncnc3[nH]ccc23)CC1 (stereo not drawn)	+
Cn1c(=O)c(-c2c(Cl)cccc2Cl)cc2cnc(Nc3cccc(C(=O)O)c3)nc21	i
CC1C(=O)CC2C3C(O)CC(C(=O)O)C12CC3(C)C (stereo not drawn)	i
COc1ccccc1CNC(=O)c1cc2n(n1)CC(C)(C(=O)NCc1ccc(C)cc1)N(C)C2=O (stereo not drawn)	i
NC(=O)c1cccc2[nH]c(-c3ccc([C@@H]4CCCN4)cc3F)nc12	+
CCCNC(=O)CCc1ccnc(N2CCCC2)c1	i
COC(=O)c1ncn2c1C(=O)N(c1cccc(C)c1C)C(C)(C(=O)NCc1ccccc1)C2 (stereo not drawn)	i
CC1(C)C2CC[C@@]34CC(CC[C@H]3[C@]2(C)CC[C@@H]1O[C@@H]1O[C@H](CO)[C@@H](O)[C@H](O)[C@H]1O)[C@](C)(O)C4 (stereo partly drawn)	i
SMILES	Methyltransferases
CCOCCCNC(=O)C1c2c(n(C)c3ccccc23)SCC(=O)N1Cc1cccnc1 (stereo not drawn)	i
CCCCc1cn(CC2CCN(C(=O)c3ccsc3)CC2)nn1	i
CCOc1ccc(N2C(=O)c3cc4ccccc4n3CC2(C)C(=O)NCCC(C)C)cc1 (stereo not drawn)	i
CC(C)Cn1c(=O)c2ccc(C(=O)NC(C)C)cc2n2c(=O)n(CC(=O)c3ccccc3)nc12	i
CC(C)OCCCNC(=O)c1ccc2c(=O)nc3c(-c4cccc(F)c4)n[nH]n3c2c1	i
CC(C)OCCCNC(=O)C1c2c(n(C)c3ccccc23)SCC(=O)N1Cc1ccco1 (stereo not drawn)	i
CCN(CC)c1ncccc1CNC(=O)Nc1cccc(OC)c1	i
C[C@H](O)c1onc(-c2ccc(F)cc2)c1C(=O)N1CCCC1	i
CCc1cc2c(cc3n2CC(C)(C(=O)NC2CCCCC2)N(CCc2ccccc2)C3=O)s1 (stereo not drawn)	i
